# Screening results as filed in PubChem.
# Many of the other results were omitted from the sample, so hits are more common in it than they were.
# TbREL1 inh = TbREL1 inhibition, primary screen | inhibition, % at 9.66 µM | TbREL1 RNA ligation, FRET fluorescence | P86926 | AID 1117264 | 89,000 tested, 0.49% active;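 active = inhibition above the mean inhibition across all screened compounds plus 3 SD, cut at about 11% in these data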;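 note: 0% = plate median of test wells and 100% = NSC42067 control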
# Target sequence (P86926 whole entry, looked up): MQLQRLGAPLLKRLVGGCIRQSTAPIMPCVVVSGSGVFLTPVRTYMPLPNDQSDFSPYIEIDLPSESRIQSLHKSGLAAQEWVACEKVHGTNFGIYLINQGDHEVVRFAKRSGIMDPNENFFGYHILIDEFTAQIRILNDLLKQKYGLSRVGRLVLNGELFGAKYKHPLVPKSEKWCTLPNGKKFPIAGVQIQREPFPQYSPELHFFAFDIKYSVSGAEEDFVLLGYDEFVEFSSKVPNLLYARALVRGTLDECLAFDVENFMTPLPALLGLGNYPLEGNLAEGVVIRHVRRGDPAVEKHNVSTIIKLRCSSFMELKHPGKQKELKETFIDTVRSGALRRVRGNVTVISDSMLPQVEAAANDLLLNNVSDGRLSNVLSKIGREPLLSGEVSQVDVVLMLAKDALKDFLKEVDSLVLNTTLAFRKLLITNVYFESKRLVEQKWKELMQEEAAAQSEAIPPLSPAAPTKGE
# TbREL1 confirm = TbREL1 inhibition, confirmation; shares compounds with TbREL1 inh; TbREL1 RNA ligation, FRET fluorescence; inhibition, % at 9.66 µM; 390 tested, 37% active;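 active = mean inhibition across replicates above a set limit taken from the earlier primary screen, cut at about 11% in these data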;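 note: 0% = REL1 with substrate and DMSO and 100% = REL1 plus control inhibitor NSC42067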
# * marks the source's active call; other numbers are inactive results.
SMILES,TbREL1 inh,others
COc1ccc(OCCN2CCN(S(=O)(=O)c3ccccc3C#N)CC2)cc1,7,
O=C(CN(Cc1ccc(F)cc1)C(=O)CNS(=O)(=O)c1ccc(F)cc1)NCc1ccco1,-4,
COc1cccc(NC(=O)CSc2cccc[n+]2[O-])c1,2,
C=C1[C@@H]2CC[C@H]3[C@]4(C)[C@@H](O)CC[C@@](C)(C(=O)OC)[C@H]4C[C@H](O)[C@]3(C2)[C@H]1O,1,
COc1ccccc1CNC(=O)N1CCC(c2nc3ccc(Cl)cc3[nH]2)CC1,1,
CC(=O)NCCOc1cccc2ccccc12,4,
Nc1ccc2c(c1)OCCOCCOCCOCCOCCO2,14*,TbREL1 confirm=4
COC(=O)C1=C(C)N(Cc2cccc(C(F)(F)F)c2)C(=NCc2cc(OC)c(OC)c(OC)c2)NC1CCc1ccccc1 (stereo not drawn),12*,TbREL1 confirm=20*
COc1ccccc1NS(=O)(=O)c1cccc(C(=O)NNC(=O)c2ccc(NC(C)=O)cc2)c1,16*,TbREL1 confirm=1
Cc1cccc(-n2c(CNC(=O)COc3ccccc3)nnc2SCC(=O)Nc2nccs2)c1,3,
COc1ccc(C2Nc3ccccc3C(=O)N2Cc2ccncc2)cc1COc1ccc(NC(C)=O)cc1 (stereo not drawn),-1,
CCOc1cc(C=NN2CCN(Cc3ccc(C)cc3)CC2)ccc1O,-2,
CC(O)c1nc2ccccc2n1C/C=C/c1ccccc1 (stereo not drawn),1,
CCN(CC)c1ccc(C=NNC(=O)c2cc(-c3ccc(C)c(C)c3)n[nH]2)c(O)c1,-4,
NC(N)=N/N=C/c1ccc(OCc2ccccc2)c(OCc2ccccc2)c1,12*,TbREL1 confirm=10
Cn1c(N=Nc2ccc(N3CCOCC3)cc2)[n+](C)c2ccccc21,23*,TbREL1 confirm=27*
Cc1cc(C)nc(SCC(=O)Nc2nccs2)n1,0,
Cc1cc(OCCOCCNCc2ccccc2)ccc1C(C)C,19*,TbREL1 confirm=9
CCC(C)[C@H]1CN=C(N)N1CCc1cccc2ccccc12 (stereo partly drawn),12*,TbREL1 confirm=7
O=C(Nc1cccs1)Nc1c(F)cc(F)cc1Br,0,
CCOC(=O)C1CCN(C(=O)C(CCSC)NC(=O)COc2ccccc2)CC1 (stereo not drawn),-6,
COc1cccc(NC(=O)C2CCCN2C(=O)NC2CCC(C)CC2)c1 (stereo not drawn),-1,
Nc1nnc(SCC(=O)c2ccc3ccccc3c2)s1,-2,
O=C(NNc1cc(Cl)ccc1Cl)C1CCC1,91*,TbREL1 confirm=1
Cc1cc(-c2cc(NC(=O)Cc3c[nH]c4ccccc34)ccc2Nc2cccnc2)ccc1F,-3,
SMILES,TbREL1 inh,others
CCC(C(=O)O)N1C(=O)/C(=C/c2cccn2C)SC1=S (stereo not drawn),1,
Nc1nc(Nc2cccc(Cl)c2)nc(NCCO)c1[N+](=O)[O-],6,
COC(=O)[C@]12CCCCC=C1N(Cc1ccc(OC)cc1)C(=O)[C@@H]2CC(=O)NCc1ccccc1,1,
COc1ccc(-c2noc(CN(C)Cc3ccccc3)n2)cc1,-2,
O=c1c2cc3cc4c(cc3nc2ncn1Cc1cccnc1)OCO4,2,
CCN(CC)S(=O)(=O)c1ccc(C(C)NCC(=O)Nc2ccccc2C(=O)NC2CC2)cc1 (stereo not drawn),1,
O=C(CCCCCN1C(=O)C2C3C=CC(C3)C2C1=O)Nc1cc(F)cc(F)c1 (stereo not drawn),-2,
COC(=O)C1=C(C(=O)OC)[C@@]2([C@H](Cc3ccc(C)cc3)Nc3ccccc3)C=C[C@@H]1O2,-4,
O=C(Nc1ccc(N2C(=O)[C@@H]3[C@H](C2=O)[C@@H]2C=C[C@H]3C2)c(Cl)c1)c1ccccn1,2,
COc1cccc(-c2nnc(SCC(=O)Nc3cccc4ccccc34)n2Cc2ccco2)c1,2,
CC(=O)c1ccc(NC(=O)CSc2ccc(-c3ccco3)nn2)cc1,-2,
Cc1ccc(OCCOCCN2CCN(C)CC2)c(C(C)(C)C)c1,-1,
O=C(c1cccs1)n1ccc2ccc(-c3ccc4ccn(C(=O)c5cccs5)c4c3)cc21,2,
CC(C)c1c(Cl)c(O)c(-c2ccccc2)c(=O)n1-c1ccc(F)cc1,17*,TbREL1 confirm=13*
O=C(CCc1ccccc1-c1ccccc1CCNC(=O)c1cccc(F)c1)NCc1ccccc1,9,
Cc1[nH]c2ccccc2c1CC(=O)Nc1ccc(Nc2cccnc2)c(Br)c1,-3,
CCOc1cc(/C=N/Nc2nncc(-c3ccccc3)n2)ccc1O,0,
COCCN=c1scc(-c2ccco2)n1/N=C/c1ccc(O)c(O)c1O,9,
CC[C@@H](C)[C@@H]1CN([C@@H](C)CN2CCC[C@H]2CN2C(N)=NC[C@@H]2Cc2ccccc2)C(=N)N1CCCC1CCCC1,3,
C/C(C=NNC(=O)c1cc(-c2ccc(Cl)cc2)n[nH]1)=C\c1ccccc1,7,
COc1cccc(Cn2cc(COC(=O)N3CCOCC3)nn2)c1,9,
Cc1ccccc1N1CCN(C(=O)CCn2nnc3ccccc32)CC1,-2,
CCCCCCOC(=O)CCn1[nH]c(=O)c2ccccc2c1=O,2,
Cc1cc(NS(=O)(=O)c2ccc(NC(=O)CSc3nnc(-c4cnccn4)n3-c3ccccc3)cc2)nc(C)n1,-2,
Cc1[nH]c2ccccc2c1CC(=O)Nc1ccc(Nc2ccncc2)cc1,1,
O=C(Cc1ccccc1)NCC(=O)Nc1cccc(Br)c1,0,
COc1cccc(C(=O)NCCS(=O)(=O)NC(C)CCc2ccccc2)c1 (stereo not drawn),14*,TbREL1 confirm=11*
